Compounds without any hit were thinned out: in the full panel of roughly 83,000, 20% have a hit.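 Single-concentration screen, 48 h exposure, 96-well plates. Endpoint: percent growth. Below 10 = active.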 Activity calls are given as the source filed them.
Legend:
Assay in all cases: NCI-60 one-dose screen, 48 h (100 = growth as untreated, 0 = no growth, -100 = all killed)
Settings in all cases: 10 µM unless noted
NCI-H23 lung = system: NCI-H23 lung
NCI-H226 lung = system: NCI-H226 lung
NCI-H322M lung = system: NCI-H322M lung
HOP-62 NSCLC = system: HOP-62 NSCLC
NCI-H460 lung = system: NCI-H460 lung
HOP-92 NSCLC = system: HOP-92 NSCLC
NCI-H522 lung = system: NCI-H522 lung
A549/ATCC NSCLC = system: A549/ATCC NSCLC
786-0 renal = system: 786-0 renal
COLO 205 colon = system: COLO 205 colon

Measured: growth

CC(=O)c1nn(-c2ccccc2)/c(=N\N=C\c2coc3ccc(F)cc3c2=O)s1
inactive: NCI-H23 lung 96.8% | NCI-H226 lung 86% | NCI-H322M lung 104% | HOP-62 NSCLC 85.6% | NCI-H460 lung 102% | HOP-92 NSCLC 90.6% | NCI-H522 lung 101% | A549/ATCC NSCLC 109% | 786-0 renal 110% | COLO 205 colon 111%

O=C1C(Cl)=C(N/N=c2/[nH][nH]/c(=N/NC3=C(Cl)C(=O)c4ccccc4C3=O)c3ccccc23)C(=O)c2ccccc21
inactive: NCI-H23 lung 82.5% | NCI-H226 lung 74.8% | NCI-H322M lung 58.4% | NCI-H460 lung 81.4% | HOP-92 NSCLC 117% | NCI-H522 lung 30.1% | A549/ATCC NSCLC 94.6% | 786-0 renal 96% | COLO 205 colon 52.5%
active: HOP-62 NSCLC -10.5%

CNC(=O)c1ccccc1Sc1ccc2c(/C=C/c3ccccn3)n[nH]c2c1
active: HOP-92 NSCLC 9.47% | COLO 205 colon 3.49%
inactive: NCI-H23 lung 47.5% | NCI-H226 lung 20.9% | NCI-H322M lung 34.9% | HOP-62 NSCLC 24.3% | NCI-H460 lung 20.2% | NCI-H522 lung 24.2% | A549/ATCC NSCLC 28.6% | 786-0 renal 44%

CCOC(=O)C1=C(C)NC(SCc2nnc(-c3ccc(Cl)cc3)o2)=NC1c1ccc(Cl)cc1 (stereo not given)
inactive: NCI-H23 lung 78.8% | NCI-H226 lung 69.9% | NCI-H322M lung 82.3% | HOP-62 NSCLC 92.8% | NCI-H460 lung 79% | HOP-92 NSCLC 64.1% | NCI-H522 lung 68.9% | A549/ATCC NSCLC 69% | 786-0 renal 83.4% | COLO 205 colon 79.6%

CC[C@H](Nc1nc(N)nc(N)c1Cl)c1nc2cccc(NCc3ccc(C(=O)NO)cc3)c2c(=O)n1-c1ccccc1
active: NCI-H23 lung -71.6% | NCI-H226 lung 4.53% | NCI-H460 lung 1.8% | HOP-92 NSCLC -15.7% | NCI-H522 lung -13.5% | A549/ATCC NSCLC -4.67% | 786-0 renal 3.36% | COLO 205 colon -20.1%
inactive: NCI-H322M lung 35.8% | HOP-62 NSCLC 11.6%

CC(C)NCCCCCNc1cc(O)cc2cccnc12
active: HOP-92 NSCLC -8.76% | COLO 205 colon -36.3%
inactive: NCI-H23 lung 45.7% | NCI-H226 lung 92.1% | NCI-H322M lung 56.9% | HOP-62 NSCLC 71.5% | NCI-H460 lung 105% | NCI-H522 lung 86.5% | A549/ATCC NSCLC 123% | 786-0 renal 70.1%

CCN(CC)CCCC(C)Nc1cnc(C(=O)Nc2ccc(Cl)c3cccnc23)cn1 (stereo not given)
inactive: NCI-H23 lung 80.4% | NCI-H226 lung 39.1% | NCI-H322M lung 35.3% | HOP-62 NSCLC 43% | HOP-92 NSCLC 38.8% | A549/ATCC NSCLC 23.4%
active: NCI-H460 lung 3.47% | NCI-H522 lung 4.41% | 786-0 renal -44.2% | COLO 205 colon -66.7%

Nc1n[nH]c2ccc([C@@H]3Nc4c(F)cc5[nH]ncc5c4[C@H]4C5CCC(C5)[C@@H]34)cc12 (stereo not given in full)
active: NCI-H460 lung 4.8% | NCI-H522 lung 6.67% | COLO 205 colon -0.831%
inactive: NCI-H23 lung 37.8% | NCI-H226 lung 18.4% | NCI-H322M lung 33.8% | HOP-62 NSCLC 37.8% | HOP-92 NSCLC 30.5% | A549/ATCC NSCLC 17.1% | 786-0 renal 40.4%

COc1ccc2nc(C)cc(Nc3ccccc3O)c2c1
inactive: NCI-H23 lung 100% | NCI-H322M lung 59.9% | NCI-H460 lung 20.6% | NCI-H522 lung 47.3% | COLO 205 colon 89.9%
active: NCI-H226 lung 0.475% | HOP-62 NSCLC -61.9% | HOP-92 NSCLC -23.7% | A549/ATCC NSCLC 3.25% | 786-0 renal -67%

ClCc1cccc(CSc2ncnc3c2ncn3Cc2cccc(CCl)c2)c1
active: NCI-H226 lung -54.8% | HOP-62 NSCLC -38.8% | NCI-H522 lung -69.8%
inactive: NCI-H23 lung 33.9% | NCI-H322M lung 101% | NCI-H460 lung 36.7% | HOP-92 NSCLC 99.3% | A549/ATCC NSCLC 88.7% | 786-0 renal 13% | COLO 205 colon 26.3%

CCN(CC)c1ccc(C(=N)c2ccc(N(C)C)cc2)cc1
inactive: NCI-H226 lung 16.4% | NCI-H322M lung 60.6% | A549/ATCC NSCLC 28.6%
active: NCI-H23 lung -23.3% | HOP-62 NSCLC 7.49% | NCI-H460 lung 0.221% | HOP-92 NSCLC -21% | NCI-H522 lung -13.5% | 786-0 renal 7.03% | COLO 205 colon -54.5%

COc1cc(C)c2c(=O)c3c(oc2c1)C(=O)c1c(O)c(OC)cc(O)c1C3=O
inactive: NCI-H226 lung 30.7% | NCI-H322M lung 14.2% | HOP-62 NSCLC 25.7% | 786-0 renal 20% | COLO 205 colon 109%
active: NCI-H23 lung -2.42% | NCI-H460 lung 1.04% | HOP-92 NSCLC -32% | NCI-H522 lung -48.3% | A549/ATCC NSCLC 7.31%

F
active: HOP-92 NSCLC -5.03% [6.87 mM] | 786-0 renal -1.01% [6.87 mM]
inactive: NCI-H23 lung 41.1% [6.87 mM] | NCI-H226 lung 90.6% [6.87 mM] | NCI-H322M lung 46.4% [6.87 mM] | HOP-62 NSCLC 10.7% [6.87 mM] | NCI-H460 lung 45.1% [6.87 mM] | NCI-H522 lung 56.8% [6.87 mM] | A549/ATCC NSCLC 18% [6.87 mM] | COLO 205 colon 40.3% [6.87 mM]

COc1cc(/C=C/c2ccc3c(Br)cc(Br)c(O)c3n2)ccc1O
active: NCI-H460 lung 3.91% | NCI-H522 lung -38.2%
inactive: NCI-H23 lung 36.9% | NCI-H226 lung 67.7% | NCI-H322M lung 40.5% | HOP-62 NSCLC 33% | HOP-92 NSCLC 16.6% | A549/ATCC NSCLC 14.2% | 786-0 renal 32.6% | COLO 205 colon 58%

Nc1c(C(=O)c2ccc(Br)cc2)sc2nc3c(cc12)CCCC3
inactive: NCI-H23 lung 97.4% | NCI-H226 lung 92.2% | NCI-H322M lung 101% | HOP-62 NSCLC 98.6% | NCI-H460 lung 103% | HOP-92 NSCLC 89.2% | NCI-H522 lung 43.1% | A549/ATCC NSCLC 96.8% | 786-0 renal 98.2% | COLO 205 colon 104%

COc1cc2c(cc1OC)C(=O)OC2
inactive: NCI-H23 lung 118% | NCI-H226 lung 93.4% | NCI-H322M lung 116% | HOP-62 NSCLC 113% | NCI-H460 lung 110% | HOP-92 NSCLC 75.5% | NCI-H522 lung 111% | A549/ATCC NSCLC 104% | 786-0 renal 114% | COLO 205 colon 134%

C=C(C)[C@@H]1CC[C@]2(C)[C@H](CC=C3[C@@H]4C[C@](C)(C(=O)N5CCN(C)CC5)CC[C@]4(C)CC[C@]32C)[C@@]1(C)CCC#N
inactive: NCI-H23 lung 72.5% | NCI-H226 lung 69.6% | NCI-H322M lung 85.1% | HOP-62 NSCLC 63.1% | NCI-H460 lung 28% | HOP-92 NSCLC 32.7% | NCI-H522 lung 79.8% | A549/ATCC NSCLC 55.3% | 786-0 renal 71.5% | COLO 205 colon 45.2%

NC(=O)Nc1ccc2ncnc(Nc3cccc(O)c3)c2c1
inactive: NCI-H23 lung 100% | NCI-H226 lung 102% | NCI-H322M lung 83.5% | HOP-62 NSCLC 92.8% | NCI-H460 lung 108% | HOP-92 NSCLC 78% | NCI-H522 lung 102% | A549/ATCC NSCLC 93.5% | 786-0 renal 92.6% | COLO 205 colon 94.7%

Cc1ccc(O)c(Cc2ccccc2)c1
inactive: NCI-H23 lung 101% | NCI-H226 lung 106% | NCI-H322M lung 112% | HOP-62 NSCLC 96.2% | NCI-H460 lung 99% | HOP-92 NSCLC 52.7% | NCI-H522 lung 93.5% | A549/ATCC NSCLC 101% | 786-0 renal 107% | COLO 205 colon 111%

CCCCn1c(C)nc2cc(Nc3nc(Cl)nc4nc[nH]c34)ccc21
active: HOP-92 NSCLC -1.07%
inactive: NCI-H23 lung 77.9% | NCI-H226 lung 75% | NCI-H322M lung 76.8% | HOP-62 NSCLC 66% | NCI-H460 lung 84.7% | NCI-H522 lung 78.9% | A549/ATCC NSCLC 85% | 786-0 renal 76.4% | COLO 205 colon 89.7%

CCCCN(CCCC)CCCN=c1nc2c(c(N)n1-c1ccccc1)c(=S)n(-c1ccccc1)c(=S)n2-c1ccccc1
active: NCI-H23 lung -56.3% | NCI-H226 lung -82.5% | NCI-H322M lung -57.8% | HOP-62 NSCLC -99.6% | NCI-H460 lung -95.7% | HOP-92 NSCLC -66.9% | NCI-H522 lung -54.8% | A549/ATCC NSCLC -38.4% | 786-0 renal -100% | COLO 205 colon -74.1%

C=CCn1c(C)nc2cc(Nc3nc(Nc4ccc5nc(C)n(CC=C)c5c4)nc4ccccc34)ccc21
inactive: NCI-H23 lung 94.2% | NCI-H226 lung 99.8% | NCI-H322M lung 109% | HOP-62 NSCLC 101% | NCI-H460 lung 117% | HOP-92 NSCLC 79.8% | NCI-H522 lung 99.1% | A549/ATCC NSCLC 96.3% | 786-0 renal 113% | COLO 205 colon 108%

CC1=NC(c2ccc(Cl)cc2)C2=C(N1)/C(=C/c1ccc(Cl)cc1)CCC2 (stereo not given)
inactive: NCI-H23 lung 81.8% | NCI-H226 lung 113% | NCI-H322M lung 94.5% | HOP-62 NSCLC 106% | NCI-H460 lung 99.4% | HOP-92 NSCLC 86.4% | NCI-H522 lung 98.6% | A549/ATCC NSCLC 89% | 786-0 renal 92.7% | COLO 205 colon 99%

O=C(NC1CC1)c1ccc(-c2nc3ccc4[nH]ncc4c3c3c2CCCC3)cc1
inactive: NCI-H23 lung 53.3% | NCI-H226 lung 44.7% | NCI-H322M lung 41.7% | HOP-62 NSCLC 28.9% | NCI-H460 lung 41.7% | HOP-92 NSCLC 71.2% | NCI-H522 lung 18.9% | A549/ATCC NSCLC 26.3% | 786-0 renal 42.1% | COLO 205 colon 23.6%

C[C@@H]1C[C@H](N)C[C@H](c2ccncc2NC(=O)c2ccc(F)c(-c3c(F)cccc3F)n2)C1
inactive: NCI-H23 lung 73.3% | NCI-H226 lung 53.6% | NCI-H322M lung 71% | HOP-62 NSCLC 49.1% | NCI-H460 lung 62.5% | HOP-92 NSCLC 10.4% | NCI-H522 lung 46.4% | A549/ATCC NSCLC 48.7% | 786-0 renal 56.1%
active: COLO 205 colon -33.4%

CCCCC(CCc1ccccn1)C(=O)c1ccccc1 (stereo not given)
inactive: NCI-H23 lung 98.8% | NCI-H226 lung 118% | NCI-H322M lung 103% | HOP-62 NSCLC 106% | NCI-H460 lung 112% | HOP-92 NSCLC 94.9% | NCI-H522 lung 131% | A549/ATCC NSCLC 111% | 786-0 renal 110% | COLO 205 colon 112%

O=[N+]([O-])c1cccc([I+]c2ccccc2)c1
active: HOP-62 NSCLC -26.8%
inactive: NCI-H23 lung 49.8% | NCI-H226 lung 59% | NCI-H322M lung 76.6% | NCI-H460 lung 18.2% | HOP-92 NSCLC 93.6% | NCI-H522 lung 50.3% | A549/ATCC NSCLC 47.7% | 786-0 renal 70.8% | COLO 205 colon 40.1%

— PubChem BioAssay (NCI)
